Laboratory results taken from PubChem BioAssay AID2685 (National Center for Advancing Translational Sciences (NCATS), 2010).
Among all 320,000 compounds or so, about 2,100 (0.66%) were called active. Roughly 53% stayed inconclusive and do not appear here. Calls follow the shape of the dose curve; as a rule, active = well fitted inhibition curve with a large enough effect in the signal ratio, with a control signal flat (not every such curve was filed as active); inconclusive = small, poorly fitted or top-dose-only effect, or effect the other way, or a change in a side signal; inactive = flat fitted curve, though single readings scatter; the % refers to the signal ratio. Shown is part of a subset that was picked to be rich in actives.

assay: qHTS Assay for Lipid Storage Modulators in Drosophila S3 Cells; settings: BODIPY lipid droplet fluorescence, 18-24 h, cells fed with added oleic acid; cell number change: measured here: cell count max response; series mostly up to 46.1 µM; lipid storage change, negative = inhibition: at the top concentration;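 as to cell number change: cells counted by Cell Tracker Red CMTPX staining in the red channel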; as to lipid storage change, negative = inhibition: % is scaled to controls: 0 for no effect and ±100 for the full control effect
Method in brief: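 Drosophila S3 cells loaded with oleic acid (400 uM, as added) and compounds at several concentrations; lipid droplets imaged by 488-nm laser-scanning cytometry, 500–530 nm intensity and object ratio to cell channel. Percent activity normalized to 20 uM Triacsin C.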
Potency is read from the fitted curve at half-maximal effect.

Row | Structure (SMILES) | lipid storage change, negative = inhibition | cell number change | Potency | outcome
1 | COc1cc(S(=O)(=O)NCc2ccncc2)c(OC)cc1Cl | 15.4% (inactive) | 12.7% | – | –
2 | Cc1ccc(C)c(NC(=S)NCc2cccs2)c1 | -0.72% (inactive) | -1.36% | – | –
3 | COc1ccc(S(=O)(=O)N(C)c2ccc(C(=O)N3CCCC3)cc2)cc1 | 14.8% (inactive) | 18.3% | – | –
4 | C/C=C(\CS(=O)(=O)c1ccccc1)S(=O)(=O)c1ccccc1 | – | -14.9% | 5.17 µM (active) | –
5 | Cc1ccc(SCc2ccc(C(=O)NCc3cccnc3)cc2)cc1 | -18.4% (inactive) | 5.01% | – | –
6 | CCc1ccc(NC(=O)C2CCN(S(=O)(=O)c3c(C)noc3C)CC2)cc1 | – | – | – | inactive
7 | O=C(NCc1ccco1)C1(c2ccc(Cl)cc2)CCCC1 | – | 17% | – | inactive
8 | COc1cnc(-c2ccccc2)nc1Oc1ccccc1C | – | -26.8% | 5.17 µM (active) | –
9 | N#C/C(=C\c1c(N2CCCCCC2)nc2ccccn2c1=O)C(=O)NC1CCS(=O)(=O)C1 (stereo not given) | 20.6% (inactive) | – | – | –
10 | Cn1c(=O)n(CC(=O)O)c(=O)c2c1nc1n2CCCN1Cc1ccccc1 | -23.5% (inactive) | 6.57% | – | –
11 | CCOC(=O)C1=C(C)NC(=O)NC1c1ccc(OC(=O)c2ccco2)cc1 (stereo not given) | 3.41% (inactive) | -14% | – | –
12 | CN(C)c1ccc(C#Cc2ccc3cc(CCO)oc(=O)c3c2)cc1 | -0.121% (inactive) | 24% | – | –
13 | CC(C)CC(NC(N)=O)C(=O)NCc1ccc(Cl)cc1 (stereo not given) | -1.44% (inactive) | 6.23% | – | –
14 | COc1ccc(C2=NN(C(=O)CSc3ncccn3)C(c3ccc(OC)cc3)C2)cc1 (stereo not given) | -17.9% (inactive) | -13.6% | – | –
15 | CCN(CC)CCCNC(=S)N(Cc1cccnc1)Cc1cc2cc(C)ccc2[nH]c1=O | 11.3% (inactive) | 5.5% | – | –
16 | CC1CCCN(C(=O)CNC(=O)c2sc3ccccc3c2Cl)C1 (stereo not given) | 0.306% [at 0.0737 µM] (inactive) | 11.4% | – | –
17 | O=C(Nc1cccc(C(=O)O)c1)/C(=C\c1ccco1)NC(=O)c1ccccc1 | -5.58% (inactive) | 13% | – | –
18 | Cc1ccc(SCc2cc(=O)n3ccsc3n2)c(C)c1 | 5.57% (inactive) | -12.5% | – | –
19 | CCOC(=O)c1sc(NC(=O)c2ccoc2C)c(C(N)=O)c1C | – | -15.9% | 0.731 µM (active) | –

Row | Structure (SMILES) | lipid storage change, negative = inhibition | cell number change | Potency | outcome
20 | COc1cc(NC(=O)CCc2c(C)[nH]c(=O)c(C#N)c2C)cc(OC)c1 | – | -2.94% | 0.058 µM (active) | –
21 | CCNC(=O)CSc1nc(-c2ccc(F)cc2)cs1 | 7.14% (inactive) | 6.04% | – | –
22 | CC1(C)CC(=O)C=C(Nc2ccc(S(N)(=O)=O)cc2)C1 | 0.606% (inactive) | 5.75% | – | –
23 | O=C(c1c(F)cccc1F)N(C1CCCCC1)C1CCCCC1 | – | -23% | – | inactive
24 | O=C(O)c1cccnc1C(=O)O | 2.1% (inactive) | -2.7% | – | –
25 | COc1ccc(NC(=O)CCC(=O)OC(C(=O)c2ccccc2)c2ccccc2)cc1 (stereo not given) | -9.84% (inactive) | -23.4% | – | –
26 | C=CCNC(=S)NNC(=O)C(CC(C)C)CC(C)O (stereo not given) | -5.62% (inactive) | 1.94% | – | –
27 | CC[n+]1c(S(=O)(=O)[O-])ccc2ccc(C)cc21 | 0.898% (inactive) | 3.16% | – | –
28 | COC(=O)C1CCN(S(C)(=O)=O)CC1 | – | 4.24% | – | inactive
29 | O=C(NCCCN1CCOCC1)C(=O)NCC1OCCN1S(=O)(=O)c1cc(F)ccc1F (stereo not given) | – | 10.3% | – | inactive
30 | COc1ccc2c(c1)c(CC(=O)O)c(C)n2C(=O)c1ccc(Cl)cc1 | -2.62% (inactive) | 3.94% | – | –
31 | CC1(C)CC(=O)C(C=NCCN2CCN(CCc3ccccc3)CC2)=C(O)C1 | 1.55% (inactive) | – | – | –
32 | COc1ccc(C(=O)N2CCc3cc(OC)c(OC)cc3C2)cc1OC | 2.92% (inactive) | -23.8% | – | –
33 | COc1ccc(C2=NN(C(=O)CSc3ncccn3)C(c3ccc(C)cc3)C2)cc1 (stereo not given) | -17% (inactive) | -13.1% | – | –
34 | O=C(c1ccccc1)N1CCn2c1nc1ccccc12 | -6.04% (inactive) | 7.4% | – | –
35 | O=C(Nc1nc(-c2cccs2)c(C(=O)C(F)(F)F)s1)c1ccccc1 | -1.08% (inactive) | – | – | –
36 | O=C(O)c1ccc(N/N=C2/CCCc3ccccc32)cc1 | 1.14% (inactive) | 24.2% | – | –
37 | O=C(O)C1CCCCC1C(=O)NCCCc1ccccc1 (stereo not given) | -24.2% (inactive) | -1.96% | – | –
38 | Cc1cc(F)c(F)c(C(=O)NC2CC2)c1Cl | – | – | 9.2 µM (active) | –

Row | Structure (SMILES) | lipid storage change, negative = inhibition | cell number change | Potency | outcome
39 | Cc1cc(OCC(=O)NCc2nc(-c3ccccc3)no2)c(C)cc1Br | 7.66% (inactive) | 8.52% | – | –
40 | O=C(CCNS(=O)(=O)c1ccccc1F)N1CCN(Cc2ccccc2)CC1 | – | – | – | inactive
41 | Cc1cc(C)cc(OCCCCCNCCO)c1 | -0.724% (inactive) | -17.6% | – | –
42 | COc1ccccc1CCC(=O)OC(C)C(=O)Nc1c(C)n(C)n(-c2ccccc2)c1=O (stereo not given) | -5.33% (inactive) | – | – | –
43 | COc1ccccc1N1CCN(C(c2cc3cc(C)ccc3[nH]c2=O)c2nnnn2C2CCCC2)CC1 (stereo not given) | 9.5% (inactive) | 10.4% | – | –
44 | CSc1nc(-c2ccccc2)nc(C(Cl)Cl)n1 | – | -22.1% | 8.2 µM (active) | –
45 | COc1ccc(C(=O)Nc2cnc(NC(=O)c3cccs3)cc2C)cc1 | 25.6% (inactive) | -9.21% | – | –
46 | CC(=O)NN1C(=O)c2ccccc2NC1c1cccc([N+](=O)[O-])c1 (stereo not given) | – | -1.27% | – | inactive
47 | O=C(CN1C(=O)/C(=C/c2ccccc2F)SC1=S)NC1C=CS(=O)(=O)C1 (stereo not given) | – | -4.2% | 16.4 µM (active) | –
48 | COc1ccccc1CNC(=O)c1oc2ccc(S(=O)(=O)N3CCCC3)cc2c1C | -29.2% (inactive) | – | – | –
49 | O=C(COC(=O)c1cc2ccccc2o1)NCc1ccco1 | – | -22.2% | 0.206 µM (active) | –
50 | COc1ccc(/C=C2\CCc3ccccc3C2=O)cc1O | – | -1.8% | – | inactive
51 | Cc1ccc(NC(=O)c2cc(=O)[nH]c3ccc(S(=O)(=O)N4CCOCC4)cc23)nc1 | 11.8% [at 0.0737 µM] (inactive) | -6.73% | – | –
52 | C/C(=N\NC(=O)CCc1ccc(S(=O)(=O)N2CCOCC2)cc1)c1ccccc1Cl | -11% (inactive) | 15.6% | – | –
53 | COc1ccc(CCNC(=O)Cn2cccc2C(=O)c2ccccc2C)cc1OC | – | -20.4% | 20.6 µM (active) | –
54 | O=C(/C=C/c1cccs1)Nc1nc(-c2ccccc2)cs1 | 24.3% (inactive) | – | – | –
55 | CCOc1ccc2ccccc2c1/C=N\NC(=O)c1ccc([N+](=O)[O-])cc1 | – | -16.1% | 6.51 µM (active) | –
56 | COc1ccccc1NS(=O)(=O)c1ccc2nc(CCl)[nH]c2c1 | – | -11.7% | 0.259 µM (active) | –
57 | Cc1ccc(-n2c(N)cc(=O)nc2SCC(=O)NC2CCCCC2)cc1C | 4.5% (inactive) | -3.12% | – | –
